Screening data as filed in PubChem BioAssay.
Only some compounds are listed: those with a hit (about 4.8% of all), similar ones and a draw of the others.
SMARCA2 act = increases SMARCA2 function in MMTV reporter cells; MG213 cells, MMTV-luciferase reporter, dexamethasone, overnight; activation, % at 9.1 µM; actives 1% (n = 370,000); AID 652017; in the data active = activation above about 7.8%;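 note: 0% = vehicle wells and 100% = reference activator wells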
DAX1 inh-1 = inhibits human nuclear receptor DAX1; P51843; HEK293 Gal4-DAX1 luciferase reporter, luminescence; inhibition, % at 6.75 µM; actives 0.99% (n = 340,000); AID 504766;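 active = inhibition above the mean over all tested compounds plus 3 SD, cut at about 4.2% in these data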;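 note: 0% = DAX1-transfected cells with DMSO and 100% = empty-vector control cells with DMSO; inhibition shows as a rise in luminescence from relieved DAX1 repression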
DAX1 inh-2 = DAX1 (NR0B1) inhibition, primary screen | inhibition, % at 6.8 µM | HEK293T StAR-luciferase reporter, SF-1/DAX-1 repression relief | actives 1.1% (n = 370,000);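 active = inhibition above the mean over all tested compounds plus 3 SD, cut at about 3.6% in these data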;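 note: 0% = DAX-1 cells with DMSO and 100% = cells lacking DAX-1 with DMSO; higher inhibition means more luminescence from relief of DAX-1 repression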
hgDAF12 agonist = hgDAF-12 agonism, primary luciferase screen; actives 1.8% (n = 370,000); HEK293 GAL4-hgDAF12 UAS-luciferase reporter, agonist luminescence; normalized to butyrate control; activation, % at 6.8 µM; AID 687014;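 active = activation above a cutoff set at the mean of all screened compounds plus 3 SD, cut at about 10% in these data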;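 note: 0% = DMSO wells and 100% = sodium butyrate wells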
hcDAF12 agonist = activators of H. contortus DAF-12 nuclear receptor; HEK293 hcDAF-12 lit1-tk-luc reporter, luminescence; 0% DMSO, 100% Δ7-dafachronic acid; activation, % at 6.8 µM; actives 1.4% (n = 370,000);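 active = activation above the mean of all tested compounds plus 3 SD, cut at about 5.5% in these data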;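 note: 100% = response to 3 µM Δ7-dafachronic acid high control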
ssDAF12 agonist = S. stercoralis DAF-12 activation, primary screen. HEK293 ssDAF-12/GRIP1 lit1-tk-luc reporter, luminescence; % of 3 µM dafachronic acid response. activation, % at 6.8 µM. actives 1% (n = 370,000). AID 652126;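 active = activation above the mean over all tested compounds plus 3 SD, cut at about 0.9% in these data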;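 note: 0% = DMSO-only wells and 100% = 3 µM delta7-dafachronic acid wells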
hgDAF12 conf = confirmation of H. glycines DAF-12 agonists. shares compounds with hgDAF12 agonist. HEK293 GAL4-hgDAF12 luciferase reporter, agonist mode; percent of butyrate response. activation, % at 6.8 µM. actives 80% (n = 3,300). AID 743050;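 active = mean activation over triplicate wells above the hit cutoff derived from the earlier primary screen, cut at about 11% in these data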;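 note: 0% = DMSO low control and 100% = 2 mM sodium butyrate high control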
LXR ag 2 = activates human LXR-beta, counter-screen for DAF-12 agonists | shares compounds with hgDAF12 agonist | 3,300 tested, under 10 active | activation, % at 6.8 µM | HEK293 Gal4-LXR luciferase reporter, 24 h;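 active = mean activation of the triplicate above a set limit carried over from the primary screen, none filed active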
Target sequence (P55055 whole entry, looked up, the tested form may be a part): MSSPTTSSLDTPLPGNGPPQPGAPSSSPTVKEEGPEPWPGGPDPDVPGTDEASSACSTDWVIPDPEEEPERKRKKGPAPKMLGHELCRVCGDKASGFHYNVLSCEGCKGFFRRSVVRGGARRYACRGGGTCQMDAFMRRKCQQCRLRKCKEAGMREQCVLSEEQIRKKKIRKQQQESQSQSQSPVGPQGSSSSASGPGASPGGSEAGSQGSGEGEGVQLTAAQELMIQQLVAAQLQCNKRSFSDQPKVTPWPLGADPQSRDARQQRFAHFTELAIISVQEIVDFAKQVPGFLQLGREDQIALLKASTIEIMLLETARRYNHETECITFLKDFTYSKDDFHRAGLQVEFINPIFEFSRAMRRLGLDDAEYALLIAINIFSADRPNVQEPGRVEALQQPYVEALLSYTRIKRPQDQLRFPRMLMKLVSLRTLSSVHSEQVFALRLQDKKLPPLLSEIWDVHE
The depositor's hits bear a star; . = not tested or not shown.

SMILES	SMARCA2 act	DAX1 inh-1	DAX1 inh-2	hgDAF12 agonist	hcDAF12 agonist	ssDAF12 agonist	hgDAF12 conf	LXR ag 2
COc1ccc(CNCC#Cc2ccccc2)cc1	-3	.	0	2	0	-1	.	.
CC(C)Cn1c(/C=C/c2ccccc2)nc2ccccc21	3	0	3	14*	1	0	9	0
COc1cccc(CNC(=O)C[C@H]2CC[C@H]3[C@@H](COc4ccc(NC(=O)c5cccs5)cc4C(=O)N3C)O2)c1	-3	.	0	7	-1	-1	.	.
Cc1ccc(C)c(NC(=O)c2nc(Cl)ccc2Cl)c1	-1	1	0	14*	4	0	5	0
Cc1cc(/C=N/NC(N)=S)c(C)n1-c1ccc(Cl)c(Cl)c1	-1	-3	-2	0	-3	-1	.	.
O=C(NC1CCCCN(Cc2cccc(C(F)(F)F)c2)C1=O)c1ccc(Cl)c(Cl)c1 (stereo unspecified)	-3	.	-1	-1	-2	-2	.	.
COc1ccc(C(=O)Nc2ccc([N+](=O)[O-])cn2)c(OC)c1	7	4	3	19*	4	0	20*	1
Cc1ccc(C(=O)Nc2nnc(-c3ccco3)o2)cc1C	2	0	0	14*	3	1.1*	6	0
Cc1cccc(/C(N)=N/OC(=O)c2cccnc2)c1	8	2	3	20*	5	1.1*	11*	1
Cc1ccc(C(=O)Nc2ccc3c(c2)CCC3)o1	7	1	2	16*	3	-1	22*	1
Cc1nc2ccc(NC(=O)CSc3ccccc3)cc2s1	5	0	3	13*	3	0	17*	1
COC(=O)c1ccccc1NC(=O)NCC1CCN(Cc2ccc(OC)cc2)CC1	-3	.	-2	-2	-3	-1	.	.
COC(=O)[C@]12C[C@H](CC(=O)NCC3CCCCC3)C(=O)N(Cc3ccccc3)C1=C[C@H](COCc1ccccc1)O[C@@H]2C	-3	.	0	3	-2	-1	.	.
COc1ccc2ccccc2c1C1NC(=O)c2ccccc2N1 (stereo unspecified)	1	-3	-4	14*	-1	-1	-1	0
Cc1ccccc1/C=N\NC(=O)c1csnn1	6	1	2	14*	3	-1	3	0
CCOC(=O)c1ccc(NC(=O)/C=C/c2cccs2)cc1	2	0	1	19*	2	0	9	0
Cc1ccc(NC2=Nc3ccccc3CC2)cc1	6	0	2	14*	6.3*	1	17*	1
O=C1C=C(c2cccc3c2Oc2ccccc2S3)C[C@@H](c2ccc3c(c2)OCO3)C1	1	.	0	-3	0	0	.	.
CCOC(=O)N[C@@H](Cc1cccnc1)C(=O)N1CCC[C@H]1C(=O)NCCc1ccccc1Cl	5	.	0	-1	3	0	.	.
CC(C)(C)c1ccc(C(=O)Nc2cc(Cl)ccc2C(=O)O)cc1	.	.	.	4	3	0	.	.
COc1ccc(Cn2c(/C=C/c3ccccc3)nc3ccccc32)cc1	6	2	3.8*	18*	6.4*	1	20*	1
Cc1ccc(NC(=S)NC(=O)C2CCC2)cc1C	5	1	1	14*	5	0	11*	0
COc1cc2c3nnc(-c4ccc(F)cc4)c-3cn(Cc3ccc(F)cc3)c2cc1OC	5	-3	-1	-1	-2	-1	.	.
CN1CCCCC(NC(=O)c2ccc(F)cc2)C1=O (stereo unspecified)	1	.	0	-1	0	-2	.	.
C/C(N)=C(/C#N)C(=O)CSc1nnc(-c2ccc3c(c2)OCO3)o1	5	2	5.9*	19*	6.0*	1.0*	12*	1
SMILES	SMARCA2 act	DAX1 inh-1	DAX1 inh-2	hgDAF12 agonist	hcDAF12 agonist	ssDAF12 agonist	hgDAF12 conf	LXR ag 2
CN1C2=NC(c3ccccc3)CC(=O)N2/C(=C\c2ccccc2)C1c1ccccc1C(F)(F)F (stereo unspecified)	.	.	.	1	-3	-1	.	.
CC[C@H](C(=O)Nc1ccccc1N1CCCC1)c1ccccc1	0	.	-1	2	-2	-1	.	.
NC(=O)C1CCN(c2nc(-c3ccc4c(c3)OCCCO4)cs2)CC1	.	.	.	17*	2	0	18*	1
NC(=O)c1ccccc1NC(=O)/C=C/c1cccc(Cl)c1	5	1	1	8	2	-1	.	.
CC(C(=O)NC1CCCCC1)N1C(=O)C2C3C=CC(C3)C2C1=O (stereo unspecified)	1	0	0	0	0	0	.	.
CCOC(=O)N/N=C\c1ccccc1OC/C=C/c1ccccc1	2	0	-2	14*	1	0	8	0
COc1ccc(NC(=O)CSc2nc(N)c(NC(=O)c3ccccc3F)c(=O)[nH]2)cc1	4	1	0	0	-1	-1	.	.
COC(=O)[C@]12C[C@H](CC(=O)N3CCOCC3)C(=O)N(CCc3ccc(OC)c(OC)c3)C1=C[C@H](COCc1ccccc1)O[C@@H]2C	-6	.	-2	-3	-3	-1	.	.
COc1ccccc1NS(=O)(=O)c1ccccc1C#N	-2	-1	-1	1	0	-1	.	.
CCn1cnc2sc(-c3ccccc3)cc2c1=O	3	1	2	17*	4	0.9*	16*	1
O=C(/C=C/c1ccc2c(c1)OCO2)Nc1ccc(Cl)cn1	4	0	4.3*	15*	3	-1	13*	1
O/N=C/c1ccc(OCc2ccccc2)c(Br)c1	3	1	1	16*	3	0	22*	1
C[C@H]1Cn2cnc(C(=O)N(C)Cc3ccccc3)c2C(=O)N1	-5	.	0	30*	1	0	0	0
CCN(CC)c1ccc(NC(=O)CSc2nnc(-c3ccc(Cl)cc3)n2Cc2ccco2)cc1	-4	.	-3	2	0	-2	.	.
Cc1ccccc1NC(=O)c1sc(Cl)nc1C	0	-1	0	0	-2	-2	.	.
CNc1nc(-c2ccc3c(c2)CCN3C(=O)c2ccccc2F)cs1	6	1	3.9*	23*	5	0	18*	1
O=C(NCc1cccs1)c1cc(-c2ccccc2)on1	2	3	3	16*	3	0	14*	0
